The text below walks through data of the supplement of paper PMC6555819.

One test concerns PPARg:RXRa 30nM:10nM, anti-RXR (NR concentration 30 nM, RXRa partner concentration 10 nM). In words: PBM binding z-score (relative to random genomic background probes); higher = stronger binding; sequences stand for … in GC…GCGATTGACAGCGTAGAATGAAGG
In short, it runs like this:
(§1)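 Custom Agilent 4×180K protein-binding microarrays carried double-stranded probes. Their 34-nt variable regions held direct-repeat seeds, single-nucleotide variants, half-site ablations and random human genomic background sequences. Arrays were incubated 1 h with ligand-free nuclear receptor dimers in PBS pH 7.4, 2% milk, 0.02% Triton X-100, 1 mM DTT, 0.2 mg/mL BSA and 0.4 mg/ml salmon testes DNA. Antibodies against each partner (one per run) detected binding, and scanned fluorescence was regression-normalized. Binding z-scores use random background probes as reference.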
Take ATATGTAGGGTAGCTGGGGTCATTCAGACTAGGC: the PBM binding z-score worked out at 2.14. On the same count and under the same terms, to CCGAGTAGGATATGGGGCATTCAGGCAACGGTGA belongs 0.579. On to ATCGACAGGTCGTGAGGTGAGTATACAGAAAGGC, for which the PBM binding z-score was 0.126. In turn, GCGTCTGGGGCATCAGCAGGTTACCATAACTTAA displayed a PBM binding z-score of -0.644.

For CCGACTGGGGCAAGGCTACCATAACGCACAGCCA, the PBM binding z-score is -0.201.

As for CAAACTAGGTCACCGGTAGGTCAAAGTCCGCATG, the PBM binding z-score came out at 5.74. The same measure, in the same setting: to TCTTGTAGATCAGCAGTTTAAGAAAGCTGGCCAA belongs 2.68; to CAGCCTAGGTCAGGCCCAGTATAGGAGGAACGTT, -0.32.

With ATATATAGGTTAGCTGGGGTCATTCAGACTAGGC, the PBM binding z-score turned out to be 2.62. GCTTACGGTTCAAAGGTTATAGCATGAATAGAAT yielded a PBM binding z-score of 2.92. AGAATGAGGTTACCGAAGATCAGGGAAACGCTTG showed a PBM binding z-score of 1.19. Still for that read-out and setting: the value for AGAATGAGGTTATCCGTAGATCAGGGAAGAAAGT was 0.418; that for TGAATGAGGTTAAAGATCAGGGAACGTGGCGTCG was 4.6. On the same count and under the same terms, the value for AGAATGAGGGTATTAAGATCAGGGAATTGCGGTC was 0.322; that for CTACCAACGTGAACAAGGTCGTTGATTACTATTC was -0.0638; that for ACTAGTCGGTCAGCTGAGGTCACACACAATTCGG was 0.573. Take CCTTGGAGGACAGAAGGTCAGAGCTGTCCGCTTT: the PBM binding z-score worked out at 0.178. Still for that read-out and setting: the value for TGTCAAGGTTCAAAGGTAACGTAAGTATCCACAC was 3.14.

The subject of a further test is PPARg:RXRa 90nM:30nM, anti-RXR (NR concentration 90 nM, RXRa partner concentration 30 nM). The description is as above. In short, it runs like this:
as §1
As to GCAGACAGGTGAAACGCAGATAACTCAGGGTGGC, the PBM binding z-score is -0.137. On the same count and under the same terms, the value for AGAATGAGGTTAAGATCACGGAAACAGAATACAT was 2.11. The sequence ATCGAAAGGTCGTAGGTGAGTATACCCACCCGAA showed a PBM binding z-score of 3.46. On the same count and under the same terms, to CCTATTAGTCGACCATAAGGGCAACCGAAGCTCG belongs 0.358; to ACAGACAGGTGATGGAGGTAACTCAGGCTATCAT, -0.291.

TCTAGCAGGCCAGAGGGTCACTCCAGAGGTACGG registered a PBM binding z-score of 2.31.

Turning to AGAACTAGGGCACGCTGAGTTGATAGCAGAGTAG, the PBM binding z-score came to 3.37. CGTCAAAGTTCAAGGTAACTTAACAGAAAGCAGC had a PBM binding z-score of 3.84.

As for CCTAGCAGGCCAAACTGGGTCACTCAAGGCTTGA, the PBM binding z-score was found to be 0.712.

As for TAAATGAGGTTATAAGATCAGGGAACGTTGCAAA, the PBM binding z-score was 2.51. CCTACTGGGCCACGAAAGGTCATTAATTCAGTGA showed a PBM binding z-score of 3.83.

For the sequence GCTGCTAGGTCAACTGATGGACAGCTAAAGCTCG, the PBM binding z-score was determined as 1.92. With AATCGGAGGACAAAGGTCAGAGCTACGCCAGTGA, the PBM binding z-score is 7.59. TCGAGTAGGTTAGTCGGGGCATTCAGCCAACATA registered a PBM binding z-score of 0.377.

TCATATAGGTAAACAGGTGAAATTCCGTAAGTTA displayed a PBM binding z-score of 3.8.

The sequence CGAACTAGGTCATCCAGGACAGTGAGTACATTGA showed a PBM binding z-score of 5.85.

In turn, ATACCAAGGTGATCGTGAGGTCGCTGATACTAAC had a PBM binding z-score of 0.198. Sequence TCGAGTAGGTTCGTCGGGGCATTCAGCCAACATA registered a PBM binding z-score of 0.64. Take TAGCCTAGGTCAGATAGGGCCAGTATACGCTATA: the PBM binding z-score came out at 0.283. Still for that read-out and setting: to CAAACTAGGTCACCGGAAGGTCACAGTCCGCATG belongs 7.55. The sequence CACACTAGGTCAAGGTCAAAGTCGGTTTGTGCCA came in with a PBM binding z-score of 7.61. Consider ACTATTAGTTGAGACGAGGGCAACCAATAGGTTG, for which the PBM binding z-score worked out at 0.58. For the sequence ATATGTAGGGTAGCTGGGGTCATTCAGACTAGGC, the PBM binding z-score stood at 3.95. The same measure, in the same setting: to CCGAGTAGGATATGGGGCATTCAGGCAACGGTGA belongs 1.45; to ATCGACAGGTCGTGAGGTGAGTATACAGAAAGGC, 0.461; to GCGTCTGGGGCATCAGCAGGTTACCATAACTTAA, -0.174.

Sequence CCGACTGGGGCAAGGCTACCATAACGCACAGCCA had a PBM binding z-score of 0.0921. Still for that read-out and setting: the value for CAAACTAGGTCACCGGTAGGTCAAAGTCCGCATG was 7.12; that for TCTTGTAGATCAGCAGTTTAAGAAAGCTGGCCAA was 2.09. The same measure, in the same setting: to CAGCCTAGGTCAGGCCCAGTATAGGAGGAACGTT belongs 0.386. Still for that read-out and setting: to ATATATAGGTTAGCTGGGGTCATTCAGACTAGGC belongs 4.79.

On to GCTTACGGTTCAAAGGTTATAGCATGAATAGAAT, for which the PBM binding z-score worked out at 5.08. Turning to AGAATGAGGTTACCGAAGATCAGGGAAACGCTTG, the PBM binding z-score was 2.55. Sequence AGAATGAGGTTATCCGTAGATCAGGGAAGAAAGT showed a PBM binding z-score of 1.32. TGAATGAGGTTAAAGATCAGGGAACGTGGCGTCG: the PBM binding z-score worked out at 6.57. Still for that read-out and setting: the value for AGAATGAGGGTATTAAGATCAGGGAATTGCGGTC was 0.102; that for CTACCAACGTGAACAAGGTCGTTGATTACTATTC was 0.0634; that for ACTAGTCGGTCAGCTGAGGTCACACACAATTCGG was 2.

In turn, CCTTGGAGGACAGAAGGTCAGAGCTGTCCGCTTT returned a PBM binding z-score of 1.81.

As for TGTCAAGGTTCAAAGGTAACGTAAGTATCCACAC, the PBM binding z-score was determined as 5.92.
